# Results with a measured potency or affinity are listed apart. The source made the active and inactive calls.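 The calls were made as follows: active = fitted half-maximal concentration for ATP signal loss at most twice the top valid dose; inconclusive = flat curve between -70 and -30%, or an invalid fit; inactive = flat within ±30%, wrong direction, or potency past limit.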
# Test: viability loss in HepG2 hepatoma cells – cell-based, cherry-picks, set 5, cytotoxicity control, dose response (AID 1053118)
# Settings: ATP luminescence, 72 h; series mostly up to 26 µM
row,SMILES,outcome
1,Cc1ccc(NC(=O)COC(=O)c2cc(Cl)ccc2[N+](=O)[O-])c(C)c1,inactive
2,O=C(Nc1nc(-c2ccncc2)cs1)C1COc2ccccc2O1 (stereo not drawn),inactive
3,CO[C@H]1CN(C)C(=O)c2cc(NC(=O)Nc3ccc(Cl)c(Cl)c3)ccc2OC[C@@H](C)NC[C@H]1C,inactive
4,N#Cc1ccc(-c2ccc3c(c2)[C@H]2[C@H](CCN2S(=O)(=O)c2cccc(F)c2)[C@H](CO)N3)cc1,inactive
5,CC(=O)Nc1cccc(-c2ccnc3c2CC(C)(C(=O)Nc2cccc(C(F)(F)F)c2)O3)c1 (stereo not drawn),inactive
6,Cc1ccc(S(=O)(=O)N2CC[C@@H]3[C@@H](CO)Nc4ccc(-c5cccc(C(=O)N(C)C)c5)cc4[C@@H]32)cc1,inactive
7,C[C@H](CO)N1C[C@H](C)[C@H](CN(C)Cc2ccc(-c3ccccc3)cc2)Oc2ccc(NC(=O)C3CCCCC3)cc2C1=O,inactive
8,C[C@@H]1CN([C@@H](C)CO)C(=O)c2cc(NC(=O)C3CCCCC3)ccc2O[C@@H]1CN(C)Cc1ccc(-c2ccccc2)cc1,inactive
9,CCN(Cc1ccncc1)C(=O)c1ccc2c(c1)S(=O)(=O)c1ccccc1C2=O,inactive
10,C[C@H]1CN([C@@H](C)CO)C(=O)c2cc(NC(=O)C3CCCCC3)ccc2O[C@@H]1CN(C)Cc1ccc(-c2ccccc2)cc1,inactive
11,CC1CN(C(=O)c2cc3c(=O)n4ccccc4nc3n2C)CC(C)O1 (stereo not drawn),inactive
12,CCCCNC(=O)Nc1nc2ccc(CC)cc2s1,inactive
13,O=C(Nc1ccccc1F)N1C[C@@H]2[C@H](c3ccccc31)[C@H](CO)N2C(=O)C1CC1,inactive

# Reference: PubChem BioAssay AID1053118 (Broad Institute, 2014)
